Results on 25 molecules are retold here after PubChem BioAssay (EPA / NIEHS).

Experiment [1] in a line: ATG_E_Box_CIS: Attagene CIS-FACTORIAL HepG2 Assay for human Enhancer Box (E-box) (AID 2282936). Particulars: HepG2 E-box cis-reporter transcription, actives raise or lower the signal. A digest of the protocol: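 Fluorescent reporter fragments separated by capillary electrophoresis gave the signal; mRNA came from HepG2 cells transfected with cis-element reporters and treated 24 h. Curves fitted bidirectionally relative to DMSO controls.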

Experiment [2] in a line: ATG_M_61_CIS: Attagene CIS-FACTORIAL HepG2 Assay for M61 Transcription Factor (Internal Marker) (AID 2282937). Particulars: HepG2 Attagene CIS-FACTORIAL M61 internal marker reporter; actives raise or lower the signal. A digest of the protocol: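 Multiplexed reporter mRNA assay, HepG2 human hepatoma cells, 24 h treatment. Signal: FAM-labelled, HpaI-digested RT-PCR fragments by CE. Fit: bidirectional, baseline DMSO.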

Experiment [3] can be described thus: ATG_EGR_CIS: Attagene CIS-FACTORIAL HepG2 Assay for human Early Growth Response 1 (EGR1) (AID 2282938). The conditions noted are these: HepG2 Attagene CIS-FACTORIAL EGR reporter mRNA; actives raise or lower the signal. The method, boiled down:
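Multiplexed cis-reporter system in human hepatoma HepG2 cells, transiently transfected. Cells are dosed for 24 h; reporter transcripts are amplified, fluorescently tagged and sized by capillary electrophoresis, with DMSO as negative control.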

Experiment [4] in a line: ATG_M_19_CIS: Attagene CIS-FACTORIAL HepG2 Assay for M19 Transcription Factor (Internal Marker) (AID 2282939). Particulars: HepG2 Attagene CIS-FACTORIAL M19 internal marker reporter; actives raise or lower the signal. A digest of the protocol: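 Readout: fluorescent reporter-transcript fragments by capillary electrophoresis after RT-PCR. Human HepG2 liver cells carried transfected MRTU constructs reporting endogenous transcription-factor activity; exposure 24 h. Gain or loss of signal fitted relative to DMSO.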

Experiment [5] is described as follows: ATG_ERE_CIS: Attagene CIS-FACTORIAL HepG2 Assay for Estrogen Response Element (ERE) (AID 2282940). The conditions noted are these: HepG2 ERE cis-reporter, Attagene RNA transcript; actives raise or lower the signal. The method, boiled down:
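Readout: reporter mRNA induction by RT-PCR, FAM-labelled primer extension, HpaI digestion and capillary electrophoresis, 24 h after dosing transfected HepG2 cells. Endogenous transcription factors act on cis-element-regulated reporters. Gain or loss fitted against DMSO.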

Experiment [6] in a line: ATG_Ets_CIS: Attagene CIS-FACTORIAL HepG2 Assay for human Erythroblast Transformation Specific (ETS) (AID 2282941). The conditions noted are these: HepG2 ETS cis-reporter transcription, actives raise or lower the signal. The method, boiled down:
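Multiplexed reporter transcript profiling: HepG2, 24 h treatment, total RNA to cDNA, PCR, 6-FAM labelling, HpaI cut, capillary electrophoresis. Gain- or loss-of-signal fitted against DMSO.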

In experiment [7] the target is Hepatocyte nuclear factor 3-beta (Homo sapiens) (UniProt Q9Y261). Kind of experiment: ATG_FoxA2_CIS: Attagene CIS-FACTORIAL HepG2 Assay for human Forkhead box A2 (FOXA2) (AID 2282942). Particulars: HepG2 cis-reporter transcription factor activity, 24 h; actives raise or lower the signal. A digest of the protocol: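 Multiplexed cis-element reporter assay in transiently transfected HepG2. Twenty-four hours post-dosing, RNA was reverse-transcribed, amplified, FAM-labelled, HpaI-digested and separated by CE. Activity gain or loss relative to DMSO.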

Experiment [8] in a line: ATG_FoxO_CIS: Attagene CIS-FACTORIAL HepG2 Assay for human Forkhead box O (FoxO) (AID 2282943). The conditions noted are these: HepG2 Attagene cis-reporter, FoxO element, mRNA; actives raise or lower the signal. A digest of the protocol:
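HepG2, transient MRTU transfection (cis element, endogenous TFs). Dose 24 h. TriZol RNA → oligo(dT) RT → PCR → 6-FAM primer extension → HpaI cut → CE. Gain/loss vs DMSO.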

Experiment [9] is described as follows: ATG_GATA_CIS: Attagene CIS-FACTORIAL HepG2 Assay for human GATA Binding Protein (AID 2282944). The conditions noted are these: HepG2 GATA cis-element reporter, Attagene multiplex mRNA; actives raise or lower the signal. The method, boiled down:
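Read-out: fluorescent reporter mRNA fragments resolved by capillary electrophoresis after RT-PCR. Human liver HepG2 cells carried transiently transfected cis-regulated reporter constructs; chemicals incubated 24 h; gain or loss of signal fitted relative to DMSO.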

A short description of experiment [10]: ATG_GLI_CIS: Attagene CIS-FACTORIAL HepG2 Assay for human Zinc Finger Protein GLI1 (AID 2282945). Particulars: HepG2, Attagene cis-factorial reporter mRNA, GLI element; actives raise or lower the signal. A digest of the protocol:
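Bidirectional curve fits relative to DMSO, using reporter mRNA levels from RT-PCR plus capillary electrophoresis. Cells were HepG2 transiently carrying cis-regulated reporter constructs, harvested 24 h after dosing.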

More than one record can exist for a structure, and the calls need not agree. Calls of active or inactive are those of the source. Rule for the calls: active = hit-call score of the fitted dose curve at least 0.9, where 1 is the maximum; inactive = score below 0.9.

Chain of Hepatocyte nuclear factor 3-beta (Homo sapiens) (Q9Y261 whole entry, looked up): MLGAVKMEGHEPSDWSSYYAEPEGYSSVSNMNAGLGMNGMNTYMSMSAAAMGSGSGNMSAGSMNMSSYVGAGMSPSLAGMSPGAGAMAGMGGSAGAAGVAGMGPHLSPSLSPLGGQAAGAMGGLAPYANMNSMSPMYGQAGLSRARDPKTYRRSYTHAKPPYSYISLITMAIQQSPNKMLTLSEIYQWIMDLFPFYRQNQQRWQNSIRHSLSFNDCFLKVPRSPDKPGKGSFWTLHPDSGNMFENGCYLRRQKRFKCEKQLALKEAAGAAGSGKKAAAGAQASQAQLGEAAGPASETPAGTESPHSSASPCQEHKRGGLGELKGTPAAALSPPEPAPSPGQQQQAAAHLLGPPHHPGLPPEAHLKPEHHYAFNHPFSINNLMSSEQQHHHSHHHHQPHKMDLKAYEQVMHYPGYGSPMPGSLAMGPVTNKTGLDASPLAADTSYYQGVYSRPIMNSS

Regarding `CCOC(=O)Nc1cccc(OC(=O)Nc2ccccc2)c1`, the outcome in experiment [1], in experiment [2], in [3], in experiment [4], in experiment [5] and in experiment [6] was inactive. In addition, the result in experiment [7], in experiment [8], in experiment [9] and in [10] was inactive.

The AC50 is the midpoint of the concentration-response curve, whichever way the signal moves. In the case of `O=C(c1ccccc1)C(Cl)Cl`, the AC50 in [1] is 10.9 µM (active); in [3], 26.6 µM (active); in experiment [8] it was 26.4 µM (active). The molecule was classed as inactive in experiment [2], in experiment [4], in experiment [5], in experiment [6], in [7] and in experiment [9]. Besides, in experiment [10], the outcome was inactive.

Take `CC(C)(OO)c1ccccc1`: the AC50 in experiment [1] was 55.2 µM (active). The call in experiment [2], in experiment [3], in [4], in experiment [5], in experiment [6] and in experiment [7] was inactive. The result in [8], in [9] and in experiment [10] was inactive.

With `COP(=S)(OC)Oc1ccc(Sc2ccc(OP(=S)(OC)OC)cc2)cc1`, the result in [1], in [2], in [4], in experiment [5], in experiment [6] and in experiment [7] was inactive. The outcome in [8], in [9] and in experiment [10] was inactive. In experiment [3], the concentration at half-maximal activity (AC50) is 29.8 µM (active).

Turning to `CCN1CCC2(CC1)COc1cc3c(cc12)N(C(=O)c1ccc(-c2ccc(-c4nnc(C)o4)cc2C)cc1)CC3`, the result in experiment [1], in experiment [2], in experiment [3], in experiment [4], in experiment [5] and in experiment [6] was inactive. The outcome in experiment [7], in experiment [8], in experiment [9] and in [10] was inactive.

Take `C[C@@H](Oc1ccc(Cl)cc1Cl)C(=O)O`: the outcome in experiment [1], in experiment [2], in experiment [3], in [4], in experiment [5] and in experiment [6] was inactive. Moreover, the outcome in experiment [7], in [8], in [9] and in experiment [10] was inactive.

`CCc1ccccc1C`: the outcome in [1], in experiment [2], in experiment [3], in experiment [4], in experiment [5] and in experiment [6] was inactive. For the same molecule, the molecule was called inactive in experiment [7], in experiment [8], in experiment [9] and in experiment [10].

`O=C(O)C(F)(F)C(F)(F)C(F)(F)C(F)(F)C(F)(F)C(F)(F)F`: the outcome in [1], in [2], in experiment [3], in [4], in [6] and in [7] was inactive. Further, the call in experiment [8], in experiment [9] and in experiment [10] was inactive.

Take `C=CCc1ccc(OC)cc1`: the result in experiment [1], in experiment [2], in experiment [3], in experiment [4], in experiment [6] and in experiment [7] was inactive. Further, the molecule was called inactive in experiment [8], in experiment [9] and in experiment [10].

Turning to `CC(=O)C=C(C)C`, the outcome in [1], in experiment [2], in experiment [3], in [4], in [5] and in [6] was inactive. Moreover, the call in experiment [7], in experiment [8], in experiment [9] and in experiment [10] was inactive.

Turning to `CC1CN1P(=O)(N1CC1C)N1CC1C` (stereo unspecified), the outcome in experiment [1], in experiment [2], in [3], in [4], in experiment [5] and in experiment [6] was inactive. The molecule was called inactive in experiment [7], in experiment [8], in experiment [9] and in experiment [10].

Consider `ClCC(Cl)CCl`, for which the outcome in [1], in [2], in experiment [3], in experiment [4], in experiment [6] and in experiment [7] was inactive. Further, the molecule was called inactive in experiment [8], in [9] and in experiment [10].

Turning to `NC(=S)Nc1ccccc1`, the result in experiment [1], in [2], in experiment [3], in [4], in experiment [6] and in [7] was inactive. Also, the call in experiment [8], in experiment [9] and in [10] was inactive. For the same molecule, the AC50 in experiment [5] was 39.2 µM (active).

Regarding `CC12CC1(C)C(=O)N(c1cc(Cl)cc(Cl)c1)C2=O` (stereo unspecified), the result in experiment [1], in [2], in experiment [3], in experiment [4], in [6] and in experiment [7] was inactive. In addition, the result in experiment [8], in experiment [9] and in [10] was inactive.

For the molecule `ClCCBr`, the result in [1], in [2], in experiment [3], in experiment [4], in experiment [5] and in [6] was inactive. The result in experiment [7], in experiment [8], in experiment [9] and in [10] was inactive.

For `O=C(O)C(Cl)(Cl)Cl`, the result in experiment [1], in experiment [2], in experiment [3], in [4], in experiment [6] and in experiment [7] was inactive. Further, the molecule was classed as inactive in [8], in [9] and in experiment [10].

On to `Clc1ccc(COC(Cn2ccnc2)c2ccc(Cl)cc2Cl)cc1` (stereo unspecified), for which the outcome in [1], in experiment [2], in [3], in experiment [4], in experiment [5] and in experiment [6] was inactive. The call in experiment [7], in experiment [8], in [9] and in experiment [10] was inactive.

Regarding `O=c1[nH]c(=O)[nH]c(=O)[nH]1`, the outcome in experiment [1], in experiment [2], in experiment [3], in experiment [4], in [6] and in experiment [7] was inactive. Besides, the molecule was called inactive in experiment [8], in experiment [9] and in [10].

As for `COC(=O)Cc1ccccc1`, the result in experiment [1], in [2], in experiment [3], in experiment [4], in [5] and in experiment [6] was inactive. Also, the molecule was classed as inactive in experiment [7], in experiment [8], in experiment [9] and in [10].

For the molecule `Cc1ccccc1N`, the outcome in [1], in [2], in experiment [3], in [4], in experiment [6] and in experiment [7] was inactive. The result in experiment [8], in [9] and in experiment [10] was inactive.

As for `CCCCC(CC)CO[N+](=O)[O-]` (stereo unspecified), the result in experiment [1], in [2], in [3], in [4], in experiment [5] and in [6] was inactive. In addition, the molecule was classed as inactive in experiment [7], in experiment [8], in experiment [9] and in experiment [10].

Regarding `C[C@@H]1C[C@@H]([C@H](O)CC2CC(=O)NC(=O)C2)C(=O)[C@@H](C)C1`, the call in experiment [2], in experiment [3], in experiment [4], in [7], in [9] and in [10] was inactive. Also, the AC50 in experiment [6] was 6.31 µM (active) [middle of 4 runs]; in experiment [7], 10.1 µM (active).

Turning to `CC(=O)c1cc(C(C)(C)C)cc2c1CCC2(C)C`, the result in experiment [1], in experiment [2], in experiment [4], in experiment [5], in experiment [6] and in experiment [8] was inactive. For the same molecule, the outcome in experiment [9] was inactive. The AC50 in [3] was 37.9 µM (active); in [7], 147 µM (active); in [10], 143 µM (active).

In the case of `O=C1C(Cl)=C(Cl)C(=O)c2ccccc21`, the result in experiment [1], in experiment [2], in experiment [3], in [4], in [6] and in experiment [7] was inactive. The call in experiment [8], in experiment [9] and in experiment [10] was inactive. Besides, in experiment [5], the AC50 is 5.75 µM (active).

Take `CCNc1nc(NC(C)(C)C)nc(SC)n1`: the AC50 in [1] was 160 µM (active). Besides, the outcome in experiment [2], in [3], in experiment [4], in experiment [5], in [6] and in experiment [7] was inactive. Besides, the result in experiment [8], in experiment [9] and in [10] was inactive.
